Results from the supplement of paper PMC11732987, “Enantioselective OTUD7B fragment discovery through chemoproteomics screening and high-throughput optimisation” (Communications Chemistry, 2025).

Legend:
Experiment in all cases: log2 ratio of Biotin-Ahx-Ub-VS probe labelling (fragment/DMSO); higher = less target engagement (more negative = stronger competition), active = hit call of the paper (q ≤ 0.05, log2 ratio ≤ -1)
Settings in all cases: compound concentration: 200 uM; treatment time: 3 h
USP34 = USP34 (UniProt Q70CQ2)
Outline: (§1)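 Each value is an average log2 ratio of fragment to vehicle, tested by unpaired t-test. The underlying Spectronaut label-free quantities were global-median-normalised, and only proteins with ≥2 unique peptides were included. Triplicate HEK293T lysate samples (495 µg) were exposed to fragment at 200 µM or vehicle for 3 h, then to Biotin-Ahx-Ub-VS at 0.5 µM final for 1 h, before NeutrAvidin enrichment of labelled DUBs, LysC and trypsin digestion, and diaPASEF LC-MS/MS.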

USP36 = molecular target: T1, USP36 (UniProt Q9P275)
T1 sequence (whole entry): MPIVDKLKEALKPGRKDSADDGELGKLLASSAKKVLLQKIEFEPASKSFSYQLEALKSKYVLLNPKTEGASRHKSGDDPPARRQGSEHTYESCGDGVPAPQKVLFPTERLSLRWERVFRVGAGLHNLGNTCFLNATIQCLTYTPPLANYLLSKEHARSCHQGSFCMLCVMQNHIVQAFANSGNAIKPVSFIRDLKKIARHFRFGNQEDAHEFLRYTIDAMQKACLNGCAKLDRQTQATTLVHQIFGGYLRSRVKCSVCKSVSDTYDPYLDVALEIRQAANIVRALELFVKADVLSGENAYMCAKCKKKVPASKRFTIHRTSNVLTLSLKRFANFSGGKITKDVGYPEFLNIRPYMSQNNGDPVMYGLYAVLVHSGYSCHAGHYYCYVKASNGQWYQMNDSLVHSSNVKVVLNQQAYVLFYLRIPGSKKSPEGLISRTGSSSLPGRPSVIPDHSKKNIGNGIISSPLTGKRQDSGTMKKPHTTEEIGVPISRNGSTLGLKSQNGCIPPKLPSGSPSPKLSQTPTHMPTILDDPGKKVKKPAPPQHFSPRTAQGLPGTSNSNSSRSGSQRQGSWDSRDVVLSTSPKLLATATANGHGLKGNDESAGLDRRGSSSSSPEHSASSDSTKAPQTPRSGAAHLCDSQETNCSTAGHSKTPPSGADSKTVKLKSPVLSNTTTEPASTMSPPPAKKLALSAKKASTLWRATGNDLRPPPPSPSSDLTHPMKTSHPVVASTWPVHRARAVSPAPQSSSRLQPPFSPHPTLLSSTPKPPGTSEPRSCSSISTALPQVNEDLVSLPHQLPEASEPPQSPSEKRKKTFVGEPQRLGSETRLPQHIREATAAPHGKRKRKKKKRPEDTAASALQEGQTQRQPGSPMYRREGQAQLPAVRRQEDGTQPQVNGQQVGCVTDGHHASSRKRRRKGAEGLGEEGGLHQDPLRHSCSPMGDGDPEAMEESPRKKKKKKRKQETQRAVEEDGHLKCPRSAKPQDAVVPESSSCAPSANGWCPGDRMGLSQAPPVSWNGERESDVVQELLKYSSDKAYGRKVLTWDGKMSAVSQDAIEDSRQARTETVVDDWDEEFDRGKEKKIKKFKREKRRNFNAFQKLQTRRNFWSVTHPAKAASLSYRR
Outline: as §1

USP38 = molecular target: T2, USP38 (UniProt Q8NB14)
T2 sequence (whole entry): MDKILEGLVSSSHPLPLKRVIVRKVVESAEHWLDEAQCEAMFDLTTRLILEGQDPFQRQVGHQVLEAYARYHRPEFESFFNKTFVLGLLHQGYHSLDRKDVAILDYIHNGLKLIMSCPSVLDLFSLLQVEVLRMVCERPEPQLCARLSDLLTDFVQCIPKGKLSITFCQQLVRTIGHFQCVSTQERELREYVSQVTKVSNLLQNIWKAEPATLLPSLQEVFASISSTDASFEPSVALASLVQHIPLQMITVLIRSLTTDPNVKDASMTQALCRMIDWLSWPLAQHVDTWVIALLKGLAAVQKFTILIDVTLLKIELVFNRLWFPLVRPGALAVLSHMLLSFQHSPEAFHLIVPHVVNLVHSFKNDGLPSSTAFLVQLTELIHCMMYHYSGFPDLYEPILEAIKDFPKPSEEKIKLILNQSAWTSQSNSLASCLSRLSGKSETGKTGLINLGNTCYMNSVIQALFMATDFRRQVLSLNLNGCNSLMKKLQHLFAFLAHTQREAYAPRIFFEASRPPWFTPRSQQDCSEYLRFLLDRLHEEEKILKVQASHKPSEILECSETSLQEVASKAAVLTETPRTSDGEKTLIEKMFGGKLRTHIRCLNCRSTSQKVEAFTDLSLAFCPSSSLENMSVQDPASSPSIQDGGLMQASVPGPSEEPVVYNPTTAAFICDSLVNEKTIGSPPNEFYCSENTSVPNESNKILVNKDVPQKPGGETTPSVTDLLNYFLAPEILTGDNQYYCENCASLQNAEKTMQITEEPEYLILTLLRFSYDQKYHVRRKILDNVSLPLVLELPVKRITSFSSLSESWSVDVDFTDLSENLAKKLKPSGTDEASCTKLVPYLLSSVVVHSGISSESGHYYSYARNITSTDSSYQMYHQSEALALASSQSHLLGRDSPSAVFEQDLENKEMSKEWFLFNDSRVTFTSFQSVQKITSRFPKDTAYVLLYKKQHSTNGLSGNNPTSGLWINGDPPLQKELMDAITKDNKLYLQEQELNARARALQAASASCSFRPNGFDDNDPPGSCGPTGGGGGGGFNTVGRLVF
Outline: as §1

USP39 = molecular target: T3, USP39 (UniProt Q53GS9)
T3 sequence (whole entry): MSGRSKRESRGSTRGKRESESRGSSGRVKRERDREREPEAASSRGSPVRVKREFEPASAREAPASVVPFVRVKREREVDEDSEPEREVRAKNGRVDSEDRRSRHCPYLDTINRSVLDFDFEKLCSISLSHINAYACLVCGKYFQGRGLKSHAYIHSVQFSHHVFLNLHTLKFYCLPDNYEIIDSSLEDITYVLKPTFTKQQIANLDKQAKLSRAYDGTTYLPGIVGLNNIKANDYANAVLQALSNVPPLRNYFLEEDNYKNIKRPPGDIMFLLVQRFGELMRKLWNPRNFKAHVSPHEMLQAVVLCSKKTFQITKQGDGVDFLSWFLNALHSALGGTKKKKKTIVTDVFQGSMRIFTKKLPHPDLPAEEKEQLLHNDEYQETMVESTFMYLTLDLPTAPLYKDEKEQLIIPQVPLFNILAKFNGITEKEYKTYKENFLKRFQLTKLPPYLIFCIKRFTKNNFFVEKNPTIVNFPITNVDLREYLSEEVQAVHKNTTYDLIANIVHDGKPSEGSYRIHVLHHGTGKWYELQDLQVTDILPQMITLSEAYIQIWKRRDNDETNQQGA
Outline: as §1

USP4 = molecular target: T4, USP4 (UniProt Q13107)
T4 sequence (whole entry): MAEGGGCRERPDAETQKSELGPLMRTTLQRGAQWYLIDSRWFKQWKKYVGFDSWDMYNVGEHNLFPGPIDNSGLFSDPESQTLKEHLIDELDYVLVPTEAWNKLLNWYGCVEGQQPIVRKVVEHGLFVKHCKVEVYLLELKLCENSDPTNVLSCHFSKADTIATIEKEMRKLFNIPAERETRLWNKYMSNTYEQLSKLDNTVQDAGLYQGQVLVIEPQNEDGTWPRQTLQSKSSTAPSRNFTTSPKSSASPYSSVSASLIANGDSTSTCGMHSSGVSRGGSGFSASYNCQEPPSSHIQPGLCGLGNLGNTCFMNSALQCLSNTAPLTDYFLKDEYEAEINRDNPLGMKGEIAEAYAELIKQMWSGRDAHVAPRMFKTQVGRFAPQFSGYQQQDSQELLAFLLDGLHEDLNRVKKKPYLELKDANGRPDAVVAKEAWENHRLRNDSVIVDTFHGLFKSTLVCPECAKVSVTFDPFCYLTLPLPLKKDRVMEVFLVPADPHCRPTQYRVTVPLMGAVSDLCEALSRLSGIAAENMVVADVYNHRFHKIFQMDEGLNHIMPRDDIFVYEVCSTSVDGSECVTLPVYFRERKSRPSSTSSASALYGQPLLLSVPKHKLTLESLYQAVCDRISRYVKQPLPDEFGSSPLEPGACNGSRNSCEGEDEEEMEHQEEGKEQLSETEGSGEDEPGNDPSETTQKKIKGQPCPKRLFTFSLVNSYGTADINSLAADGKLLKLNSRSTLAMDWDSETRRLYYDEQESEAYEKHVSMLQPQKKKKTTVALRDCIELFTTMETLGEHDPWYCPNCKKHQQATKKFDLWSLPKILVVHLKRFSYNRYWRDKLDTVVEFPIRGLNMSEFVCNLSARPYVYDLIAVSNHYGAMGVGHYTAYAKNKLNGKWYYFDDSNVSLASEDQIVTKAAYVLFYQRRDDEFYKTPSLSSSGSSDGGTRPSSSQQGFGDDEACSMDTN
Outline: as §1

Measured: log2 ratio of Biotin-Ahx-Ub-VS probe labelling

USP34, sequence (Q70CQ2 whole entry, the tested form may be a part): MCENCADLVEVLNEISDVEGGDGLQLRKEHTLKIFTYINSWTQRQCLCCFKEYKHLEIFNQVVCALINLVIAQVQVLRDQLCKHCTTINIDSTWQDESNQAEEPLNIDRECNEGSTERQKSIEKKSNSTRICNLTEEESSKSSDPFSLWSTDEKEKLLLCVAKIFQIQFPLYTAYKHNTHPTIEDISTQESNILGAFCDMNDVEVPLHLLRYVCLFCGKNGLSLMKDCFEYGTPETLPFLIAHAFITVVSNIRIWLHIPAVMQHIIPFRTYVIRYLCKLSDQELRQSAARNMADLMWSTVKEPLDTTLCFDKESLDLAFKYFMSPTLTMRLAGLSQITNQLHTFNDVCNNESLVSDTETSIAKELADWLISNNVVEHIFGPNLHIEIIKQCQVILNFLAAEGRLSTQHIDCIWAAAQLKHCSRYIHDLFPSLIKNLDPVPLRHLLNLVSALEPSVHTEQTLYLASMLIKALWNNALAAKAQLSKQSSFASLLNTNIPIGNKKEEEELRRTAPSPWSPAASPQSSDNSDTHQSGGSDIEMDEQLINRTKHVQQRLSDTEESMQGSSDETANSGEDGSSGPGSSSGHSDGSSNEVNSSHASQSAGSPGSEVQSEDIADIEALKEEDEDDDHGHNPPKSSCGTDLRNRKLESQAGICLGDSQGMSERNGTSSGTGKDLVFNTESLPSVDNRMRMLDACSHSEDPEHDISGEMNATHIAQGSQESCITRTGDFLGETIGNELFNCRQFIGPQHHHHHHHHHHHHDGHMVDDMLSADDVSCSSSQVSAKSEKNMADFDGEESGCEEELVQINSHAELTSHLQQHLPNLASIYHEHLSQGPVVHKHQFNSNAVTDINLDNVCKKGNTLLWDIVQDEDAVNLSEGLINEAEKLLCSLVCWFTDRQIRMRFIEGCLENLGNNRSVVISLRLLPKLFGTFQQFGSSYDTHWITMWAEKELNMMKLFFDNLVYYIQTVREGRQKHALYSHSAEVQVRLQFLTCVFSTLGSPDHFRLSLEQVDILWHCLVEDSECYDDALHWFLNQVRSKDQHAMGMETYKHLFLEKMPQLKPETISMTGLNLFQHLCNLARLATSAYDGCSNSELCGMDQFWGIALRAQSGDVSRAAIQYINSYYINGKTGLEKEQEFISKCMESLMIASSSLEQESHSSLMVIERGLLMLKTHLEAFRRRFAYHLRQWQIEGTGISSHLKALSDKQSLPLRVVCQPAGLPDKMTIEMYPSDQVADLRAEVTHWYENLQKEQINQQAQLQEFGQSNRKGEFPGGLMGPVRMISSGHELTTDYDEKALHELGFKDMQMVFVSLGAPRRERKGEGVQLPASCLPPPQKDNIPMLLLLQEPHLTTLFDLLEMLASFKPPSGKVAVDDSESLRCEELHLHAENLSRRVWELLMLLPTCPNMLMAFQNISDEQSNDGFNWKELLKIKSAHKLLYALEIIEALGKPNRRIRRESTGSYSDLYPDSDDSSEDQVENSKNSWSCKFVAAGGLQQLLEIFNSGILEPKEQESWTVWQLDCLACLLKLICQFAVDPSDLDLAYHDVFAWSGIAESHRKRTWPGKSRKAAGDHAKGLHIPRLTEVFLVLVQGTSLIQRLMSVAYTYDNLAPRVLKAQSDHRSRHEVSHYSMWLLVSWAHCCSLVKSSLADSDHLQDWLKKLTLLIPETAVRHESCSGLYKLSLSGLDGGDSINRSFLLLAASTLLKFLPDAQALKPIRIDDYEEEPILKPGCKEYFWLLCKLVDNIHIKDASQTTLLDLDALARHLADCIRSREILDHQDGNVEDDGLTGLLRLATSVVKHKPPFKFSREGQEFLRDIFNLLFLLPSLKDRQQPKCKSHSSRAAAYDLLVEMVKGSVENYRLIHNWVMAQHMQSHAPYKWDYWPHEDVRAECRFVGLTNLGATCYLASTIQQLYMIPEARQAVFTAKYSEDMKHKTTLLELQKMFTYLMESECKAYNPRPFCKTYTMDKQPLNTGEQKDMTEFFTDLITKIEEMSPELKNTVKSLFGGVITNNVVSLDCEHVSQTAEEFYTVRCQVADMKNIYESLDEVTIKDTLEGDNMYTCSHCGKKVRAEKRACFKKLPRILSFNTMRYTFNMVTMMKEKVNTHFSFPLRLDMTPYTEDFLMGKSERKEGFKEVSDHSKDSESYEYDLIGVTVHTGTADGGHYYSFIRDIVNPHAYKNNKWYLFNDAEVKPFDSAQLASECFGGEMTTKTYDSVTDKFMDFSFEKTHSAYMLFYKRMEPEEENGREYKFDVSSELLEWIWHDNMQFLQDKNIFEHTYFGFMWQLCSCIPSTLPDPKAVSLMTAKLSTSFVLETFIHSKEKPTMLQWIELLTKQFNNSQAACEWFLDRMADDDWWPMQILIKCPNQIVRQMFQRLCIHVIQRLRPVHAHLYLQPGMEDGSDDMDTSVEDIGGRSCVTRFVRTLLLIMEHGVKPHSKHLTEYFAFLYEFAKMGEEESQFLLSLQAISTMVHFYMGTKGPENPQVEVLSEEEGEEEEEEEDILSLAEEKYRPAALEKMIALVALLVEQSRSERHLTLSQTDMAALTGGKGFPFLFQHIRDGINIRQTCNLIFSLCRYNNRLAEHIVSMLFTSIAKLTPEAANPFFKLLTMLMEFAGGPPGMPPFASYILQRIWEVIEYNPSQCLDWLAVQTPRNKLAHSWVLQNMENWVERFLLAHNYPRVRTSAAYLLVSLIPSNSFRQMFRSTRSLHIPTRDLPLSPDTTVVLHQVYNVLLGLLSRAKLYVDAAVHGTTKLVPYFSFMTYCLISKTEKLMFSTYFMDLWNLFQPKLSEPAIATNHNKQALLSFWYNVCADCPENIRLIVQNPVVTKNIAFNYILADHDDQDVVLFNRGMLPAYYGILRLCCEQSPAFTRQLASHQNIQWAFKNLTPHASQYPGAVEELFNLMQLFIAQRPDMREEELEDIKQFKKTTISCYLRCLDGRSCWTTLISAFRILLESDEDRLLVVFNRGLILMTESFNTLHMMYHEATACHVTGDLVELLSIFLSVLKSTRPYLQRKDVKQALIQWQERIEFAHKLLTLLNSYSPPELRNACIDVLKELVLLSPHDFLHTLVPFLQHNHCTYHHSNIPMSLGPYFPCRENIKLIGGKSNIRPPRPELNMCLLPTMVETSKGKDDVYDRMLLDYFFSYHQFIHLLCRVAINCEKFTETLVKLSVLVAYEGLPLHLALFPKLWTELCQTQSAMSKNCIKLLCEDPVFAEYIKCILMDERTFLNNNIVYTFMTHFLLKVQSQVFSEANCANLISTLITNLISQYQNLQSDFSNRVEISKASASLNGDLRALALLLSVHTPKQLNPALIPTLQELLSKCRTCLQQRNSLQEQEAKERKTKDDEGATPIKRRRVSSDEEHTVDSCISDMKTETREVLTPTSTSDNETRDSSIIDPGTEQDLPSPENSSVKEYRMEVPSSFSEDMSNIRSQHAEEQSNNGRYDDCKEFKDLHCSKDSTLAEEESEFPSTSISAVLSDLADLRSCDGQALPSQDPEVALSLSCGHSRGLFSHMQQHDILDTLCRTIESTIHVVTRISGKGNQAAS

CCN(Cc1ccc(C#N)cc1F)C(=O)CCl
inactive: USP34 -0.454 | USP36 -0.0792 | USP38 -0.292 | USP39 -0.0856 | USP4 -0.105
